Reference: PubChem BioAssay (NCATS)
Inconclusive results are not listed. Calls of active or inactive are those of the source. Calls come from the whole dose curve; as a rule, active = well fitted activation curve with a large enough effect in the signal ratio, with a control signal flat (not every such curve was filed as active); inconclusive = small, poorly fitted or top-dose-only effect, or effect the other way, or a change in a side signal; inactive = flat fitted curve, though single readings scatter; the % refers to the signal ratio.

assay: qHTS Assay for Identification of Small Molecule Agonists for Hypoxia Response Element Signaling Pathway (AID 914); conditions: ME-180 (cervical carcinoma) HRE-bla reporter, beta-lactamase ratio, CoCl2, 17 h; activation: active compounds read high; for activation: % of control where 0% means no effect
Text: NIH Molecular Libraries Screening Centers Network [MLSCN]
NIH Chemical Genomics Center [NCGC]
Hypoxia-inducible factor-1 (HIF-1) is the major hypoxia-regulated transcription factor that controls cellular responses to low oxygen concentration. HIF-1 is composed of two subunits: hypoxia responsive HIF-1 alpha and constitutively expressed HIF-1 beta, which is also known as aryl hydrocarbon receptor nuclear translocator. During hypoxic conditions, HIF-1 alpha heterodimerizes with HIF-1 beta and translocates into the nucleus where the HIF-1 complex binds to the hypoxia-response element (HRE) and activates expression of target genes such as VEGF (vascular endothelial growth factor). HIF-1 alpha protein levels are elevated in many solid tumors, including those of the cervix and brain. Within tumors, cells that are the greatest distance from blood vessels and therefore the most hypoxic express the highest levels of HIF-1 alpha. Therapeutic blockade of the HIF-1 signaling pathway in cancer cells therefore provides an attractive strategy for development of anticancer drugs.
Using a beta-lactamase reporter-gene under control of the hypoxia response element, a cell-based assay [CellSensor(TM) HRE-bla ME-180 developed by Invitrogen Corp.] was used to measure hypoxia-induced signaling. Library compounds were measured for their ability to positively modulate the action of EC50 CoCl2 on reporter gene activity. Compounds were screened in a titration series in 1536-well format. Positive modulators were identified based on the AC50 values derived from the screening data.
NCGC Assay Protocol Summary:
2500 cells/5uL in Opti-MEM medium containing 0.5% dialyzed FBS, 0.1 mM NEAA, 1 mM sodium pyruvate and 10 mM HEPES was dispensed into 1536-well plates and cells were cultured at 37 degrees Celsius overnight. Next day 23 nL of compounds or DMSO were delivered to each well using a pin tool, and 1uL of EC50 level of CoCl2, or EC100 level of CoCl2, or assay medium was added. And then the plates were incubated at 37 degrees Celsius for 17 hours. 1 uL of CCF4-dye mixture was added to each well. After incubated at room temperature for 2.5 hours the plates were measured on an EnVision plate reader at Excitation 405nm, Emission1=460nm and Emission 2=530nm. The %Activity was determined from the ratio of 460nm/530nm.
Potency is the fitted concentration of half-maximal effect.

activation, inactive:
Cc1cccc(C)c1NC(=O)Nc1ccc(S(N)(=O)=O)cc1 13.8%
Cc1ccc(S(=O)(=O)Nc2cc(=O)[nH]c3c2CCC3)cc1 2.61%
Nc1ccc(CCNc2ncnc3c2ncn3[C@@H]2O[C@@H](CO)[C@H](O)[C@@H]2O)cc1 0.683%
Nc1ncnc2c1ncn2[C@@H]1CCCO1 -13.1%
Cc1c2cccc(Sc3ccccc3)c2c2c3c(cccc13)[S+](c1ccccc1)C2 (stereo not given) -19.6%
Cc1c(C(=O)O)nc(/C=C\C(=O)O)[nH]c1=O 12.3%
CCNc1ncc2nc(CCc3ccccc3)c(=O)n(-c3ccc(OC)cc3)c2n1 -1.93%
O=C1CCC(c2ccccc2)=NN1c1nc2ccccc2s1 -16.7%
C[C@@](N)(/C=C\c1ccccc1)C(=O)O -2.86%
O=C(O)CC[C@@]1(c2ccccc2)NC(=O)NC1=O -0.349%
N#C/C(=C\Nc1ccccn1)C(=O)c1ccco1 -12.2%
S=C1SCN(C2CCCCCCCCCCC2)CN1C1CCCCCCCCCCC1 24.8%
Cc1cccc(C)c1OC[C@@H](N)C(C)C -2.64%
C[C@]12CC[C@H]3c4ccc(O)cc4CC[C@@H]3[C@H]1CC[C@@H]2OP(=O)(O)O 11.8%
NCC[C@H](N)C(=O)O -6.29%
N=c1nc(N)nc(N)n1-c1ccc(S(N)(=O)=O)cc1 8.62%
Nc1ccc(-c2ccc(Nc3cc(S(=O)(=O)O)c(N)c4c3C(=O)c3ccccc3C4=O)cc2)c(S(=O)(=O)O)c1 -7.34%
COc1ccc(-c2csc3c2[N+]2=CCC=C2C3=O)cc1 4.84%
Cc1[nH]n(-c2ccc(S(=O)(=O)O)cc2)c(=O)c1N=Nc1ccccc1 27.8%
CC1(C)[C@@H]2CC[C@]1(C)[C@@H](OC(=O)CSC#N)C2 -0.299%
CCOC(=O)C(C)(C)[C@H](O)C(C)C 11.4%
Cn1c(=O)c2[nH]c(CCNC(=O)c3ccccc3)nc2n(C)c1=O 8.28%
CC1=N[C@@](C)(COC(=O)[C@]2(C)N[C@](C)(CO)CO2)COC1=O 5.98%
O=C(Nc1ccc2ncccc2c1)Nc1ccc2ncccc2c1 -12.2%
O=C(NCCO)c1ccc(Cl)cc1 9.98%
NS(=O)(=O)c1cc2c(cc1Cl)N[C@H](Cc1ccccc1)NS2(=O)=O 4.65%
O=C(C[C@@H](C(=O)O)N1CCOCC1)c1ccccc1 16%
COC(=O)[C@]1(C)CCC(c2ccc(C)cc2)=C(CC(=O)O)C1 4.66%
CCO[P@]1(=O)OC[C@@H]2O[C@H](n3cnc4c(N)ncnc43)[C@H](O)[C@@H]2O1 10.2%
CN(C)C(=O)C1CCN(Cc2c[nH]c3ccccc23)CC1 16.5%
C[C@@]12CC(=O)[C@@H]3[C@@H](CCC4=CC(=O)CC[C@]43C)[C@@H]1CC=C2CC(=O)O -1.62%
FC(F)(F)c1nc(SCc2ccc(Cl)cc2)n[nH]1 8.01%
N=C(N)SCc1cc(Cl)cc(Cl)c1O -24.5%
NC(=O)C[C@H](N)C(N)=O 9.57%
Cc1c(S(=O)(=O)O)ccc(N=Nc2c(O)c(C(=O)O)cc3ccccc23)c1Cl -17.8%
COc1ccc(/C=C(\C#N)C(N)=O)c(OC)c1 -21.9%
OCCCSCCO 7.65%

Potency, active:
CN1CCN(c2ncc3nc(-c4cccs4)c(=O)n(C[C@H]4CCCO4)c3n2)CC1 3.16 µM
O=c1c(-c2ccccc2)nc2cnc(N3CCNCC3)nc2n1Cc1ccc(F)cc1 3.16 µM
CN1CCN(c2ncc3nc(-c4ccccc4)c(=O)n(Cc4ccc(F)cc4)c3n2)CC1 3.16 µM
